Assay results as given in paper PMC7862700, “An all-to-all approach to the identification of sequence-specific readers for epigenetic DNA modifications on cytosine”.

Experiments:
Assay in all cases: DAPPL (digital affinity profiling via proximity ligation, sequencing); 10 mM Tris-HCl pH 7.5, 50 mM NaCl, 1 mM DTT, 4% glycerol, room temperature, 30 min; GST-TFs on glutathione beads, 16-mer random dsDNA library, 0.1% formaldehyde crosslink after washing; high values mean tight binding
Settings in all cases: protein: recombinant; tags: N-terminal GST; dsDNA, one strand shown
FLI1 = target: T1, FLI1 (Homo sapiens, UniProt Q01543 1-452)
T1 sequence: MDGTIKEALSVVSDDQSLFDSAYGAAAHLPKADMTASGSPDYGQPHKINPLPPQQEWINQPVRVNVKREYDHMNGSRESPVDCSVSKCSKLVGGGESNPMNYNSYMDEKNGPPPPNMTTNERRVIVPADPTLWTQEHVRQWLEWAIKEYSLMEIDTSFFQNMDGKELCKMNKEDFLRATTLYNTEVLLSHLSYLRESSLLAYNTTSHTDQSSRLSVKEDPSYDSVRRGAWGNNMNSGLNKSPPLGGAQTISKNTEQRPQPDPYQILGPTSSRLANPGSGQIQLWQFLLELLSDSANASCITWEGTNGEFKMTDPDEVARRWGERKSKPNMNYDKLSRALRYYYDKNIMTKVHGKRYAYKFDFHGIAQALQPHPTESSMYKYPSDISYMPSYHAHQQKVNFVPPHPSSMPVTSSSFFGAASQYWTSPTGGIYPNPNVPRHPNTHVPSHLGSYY
Outline: (§1)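 Human transcription factors fused to GST were expressed in yeast, captured on glutathione beads, given DNA barcodes and pooled with a GST-only negative control. Pools were incubated with 200 nmole of a 16-mer random double-stranded DNA library in Tris/NaCl/DTT/glycerol buffer at room temperature for 30 min. They were then washed, crosslinked with 0.1% formaldehyde, proximity-ligated (BsaI/T4 ligase, 1 h, 37 °C), PCR-amplified and sequenced on an Illumina NextSeq500. Binding signal is each 6-mer's read frequency for a factor divided by its frequency for the GST control.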

ELK1 = target: T2, ELK1 (Homo sapiens, UniProt P19419 1-428)
T2 sequence: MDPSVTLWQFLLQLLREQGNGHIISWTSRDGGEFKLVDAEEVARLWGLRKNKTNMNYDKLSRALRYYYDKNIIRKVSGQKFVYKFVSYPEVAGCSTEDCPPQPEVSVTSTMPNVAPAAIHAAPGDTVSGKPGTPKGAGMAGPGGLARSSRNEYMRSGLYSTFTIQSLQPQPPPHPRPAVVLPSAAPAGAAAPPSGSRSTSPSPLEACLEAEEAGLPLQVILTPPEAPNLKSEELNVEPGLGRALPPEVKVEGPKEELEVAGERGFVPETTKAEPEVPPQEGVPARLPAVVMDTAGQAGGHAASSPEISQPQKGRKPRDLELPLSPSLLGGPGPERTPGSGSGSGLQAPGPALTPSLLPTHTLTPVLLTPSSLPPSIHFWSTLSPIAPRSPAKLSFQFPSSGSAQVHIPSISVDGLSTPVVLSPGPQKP
Outline: as §1

GABPA = target: T3, GABPA (Homo sapiens, UniProt Q06546 1-454)
T3 sequence: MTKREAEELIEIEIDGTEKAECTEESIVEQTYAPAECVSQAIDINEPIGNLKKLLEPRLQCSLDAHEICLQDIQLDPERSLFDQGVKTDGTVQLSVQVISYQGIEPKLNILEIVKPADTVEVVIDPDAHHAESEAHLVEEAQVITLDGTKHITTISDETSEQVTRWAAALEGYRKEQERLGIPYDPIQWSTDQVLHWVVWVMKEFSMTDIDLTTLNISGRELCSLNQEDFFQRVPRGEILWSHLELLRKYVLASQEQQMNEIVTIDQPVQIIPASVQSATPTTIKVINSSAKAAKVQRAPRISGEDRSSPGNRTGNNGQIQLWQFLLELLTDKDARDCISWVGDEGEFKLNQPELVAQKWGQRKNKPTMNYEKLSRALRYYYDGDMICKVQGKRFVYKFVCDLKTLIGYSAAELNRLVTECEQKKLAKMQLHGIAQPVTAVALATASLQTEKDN
Outline: as §1

ERG = target: T4, ERG (Homo sapiens, UniProt P11308 1-479)
T4 sequence: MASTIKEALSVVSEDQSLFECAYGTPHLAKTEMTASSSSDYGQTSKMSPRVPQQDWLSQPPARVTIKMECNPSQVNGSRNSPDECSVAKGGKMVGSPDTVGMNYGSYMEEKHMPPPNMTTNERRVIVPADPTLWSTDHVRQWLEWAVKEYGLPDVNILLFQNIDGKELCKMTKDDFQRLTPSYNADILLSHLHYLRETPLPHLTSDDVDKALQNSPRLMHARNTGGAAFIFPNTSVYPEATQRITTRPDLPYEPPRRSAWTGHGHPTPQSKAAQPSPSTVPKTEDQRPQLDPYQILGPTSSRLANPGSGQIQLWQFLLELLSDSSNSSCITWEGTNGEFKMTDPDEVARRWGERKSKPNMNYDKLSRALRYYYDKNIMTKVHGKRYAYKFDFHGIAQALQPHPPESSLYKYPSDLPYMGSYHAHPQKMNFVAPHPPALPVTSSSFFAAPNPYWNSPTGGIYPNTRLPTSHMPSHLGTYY
Outline: as §1

ELF1 = ELF1 (Homo sapiens, UniProt P32519 1-619)
Sequence of ELF1 (P32519 whole entry): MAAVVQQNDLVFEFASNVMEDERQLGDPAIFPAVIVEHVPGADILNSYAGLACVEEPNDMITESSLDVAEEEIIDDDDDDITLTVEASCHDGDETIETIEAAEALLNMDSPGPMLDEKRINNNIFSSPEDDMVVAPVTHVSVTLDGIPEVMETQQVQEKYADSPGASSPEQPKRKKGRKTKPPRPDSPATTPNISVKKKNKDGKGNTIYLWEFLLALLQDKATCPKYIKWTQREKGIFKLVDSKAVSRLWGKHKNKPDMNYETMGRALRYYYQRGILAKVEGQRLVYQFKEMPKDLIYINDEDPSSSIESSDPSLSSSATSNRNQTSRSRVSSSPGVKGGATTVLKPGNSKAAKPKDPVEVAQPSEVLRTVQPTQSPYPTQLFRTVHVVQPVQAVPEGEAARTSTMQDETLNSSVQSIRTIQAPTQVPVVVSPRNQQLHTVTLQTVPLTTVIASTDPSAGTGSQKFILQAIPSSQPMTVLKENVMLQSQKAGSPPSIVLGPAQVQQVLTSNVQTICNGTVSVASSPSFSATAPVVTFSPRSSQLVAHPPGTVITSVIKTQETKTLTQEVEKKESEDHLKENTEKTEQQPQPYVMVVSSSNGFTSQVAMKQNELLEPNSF
Outline: as §1

EHF = target: T5, EHF (Homo sapiens, UniProt Q9NZC4 1-300)
T5 sequence: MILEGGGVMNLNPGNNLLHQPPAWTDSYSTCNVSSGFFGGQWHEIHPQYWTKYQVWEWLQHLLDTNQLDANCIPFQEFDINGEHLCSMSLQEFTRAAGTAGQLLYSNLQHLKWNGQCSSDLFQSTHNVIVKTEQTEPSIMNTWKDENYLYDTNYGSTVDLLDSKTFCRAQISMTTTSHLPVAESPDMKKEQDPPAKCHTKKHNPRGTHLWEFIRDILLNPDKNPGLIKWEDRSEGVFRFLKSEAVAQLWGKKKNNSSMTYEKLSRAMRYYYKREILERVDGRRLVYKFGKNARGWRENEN
Outline: as §1

SPI1 = SPI1 (Homo sapiens, UniProt P17947 1-270)
Outline: as §1

SPIB = SPIB (Homo sapiens, UniProt Q01892 1-262)
Sequence of SPIB (Q01892 whole entry): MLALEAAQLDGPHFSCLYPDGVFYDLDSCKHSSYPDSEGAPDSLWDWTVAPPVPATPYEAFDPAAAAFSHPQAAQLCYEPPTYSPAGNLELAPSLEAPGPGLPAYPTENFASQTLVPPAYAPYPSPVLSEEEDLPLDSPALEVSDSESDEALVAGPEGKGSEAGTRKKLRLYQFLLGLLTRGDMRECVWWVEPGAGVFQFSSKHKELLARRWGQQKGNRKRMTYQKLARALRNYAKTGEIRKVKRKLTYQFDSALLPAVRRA
Outline: as §1

ELK3 = target: T6, ELK3 (Homo sapiens, UniProt P41970 1-407)
T6 sequence: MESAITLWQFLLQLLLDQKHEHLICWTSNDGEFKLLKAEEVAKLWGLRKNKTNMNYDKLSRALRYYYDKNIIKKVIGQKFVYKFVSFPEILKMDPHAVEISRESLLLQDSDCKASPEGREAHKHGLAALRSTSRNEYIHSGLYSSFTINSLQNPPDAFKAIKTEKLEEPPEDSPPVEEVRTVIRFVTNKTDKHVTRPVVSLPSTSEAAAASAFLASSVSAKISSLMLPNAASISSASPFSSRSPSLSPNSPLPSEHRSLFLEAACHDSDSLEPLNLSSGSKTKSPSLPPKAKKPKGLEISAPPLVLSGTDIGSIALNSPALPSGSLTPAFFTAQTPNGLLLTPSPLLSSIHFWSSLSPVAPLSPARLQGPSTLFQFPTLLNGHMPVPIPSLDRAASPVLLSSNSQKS
Outline: as §1

ATGTAC
binding signal (FLI1): 1.31 fold enrichment (6-mer frequency, TF over GST control) | binding signal (ELK1): 1.31 fold enrichment (6-mer frequency, TF over GST control) | binding signal (GABPA): 1.19 fold enrichment (6-mer frequency, TF over GST control) | binding signal (ERG): 1.11 fold enrichment (6-mer frequency, TF over GST control) | binding signal (ELF1): 1.27 fold enrichment (6-mer frequency, TF over GST control) | binding signal (EHF): 1.25 fold enrichment (6-mer frequency, TF over GST control) | binding signal (SPI1): 1.23 fold enrichment (6-mer frequency, TF over GST control) | binding signal (SPIB): 1.27 fold enrichment (6-mer frequency, TF over GST control) | binding signal (ELK3): 1.26 fold enrichment (6-mer frequency, TF over GST control)

CGTACA
binding signal (FLI1): 1.18 fold enrichment (6-mer frequency, TF over GST control) | binding signal (ELK1): 1.19 fold enrichment (6-mer frequency, TF over GST control) | binding signal (GABPA): 1.17 fold enrichment (6-mer frequency, TF over GST control) | binding signal (ERG): 1.17 fold enrichment (6-mer frequency, TF over GST control) | binding signal (ELF1): 1.26 fold enrichment (6-mer frequency, TF over GST control) | binding signal (EHF): 1.16 fold enrichment (6-mer frequency, TF over GST control) | binding signal (SPI1): 1.12 fold enrichment (6-mer frequency, TF over GST control) | binding signal (SPIB): 1.1 fold enrichment (6-mer frequency, TF over GST control) | binding signal (ELK3): 1.16 fold enrichment (6-mer frequency, TF over GST control)

CTCCCT
binding signal (FLI1): 1.61 fold enrichment (6-mer frequency, TF over GST control) | binding signal (ELK1): 1.43 fold enrichment (6-mer frequency, TF over GST control) | binding signal (GABPA): 1.54 fold enrichment (6-mer frequency, TF over GST control) | binding signal (ERG): 1.62 fold enrichment (6-mer frequency, TF over GST control) | binding signal (ELF1): 1.68 fold enrichment (6-mer frequency, TF over GST control) | binding signal (EHF): 1.52 fold enrichment (6-mer frequency, TF over GST control) | binding signal (SPI1): 1.49 fold enrichment (6-mer frequency, TF over GST control) | binding signal (SPIB): 1.66 fold enrichment (6-mer frequency, TF over GST control) | binding signal (ELK3): 1.5 fold enrichment (6-mer frequency, TF over GST control)

TGTACG
binding signal (FLI1): 1.18 fold enrichment (6-mer frequency, TF over GST control) | binding signal (ELK1): 1.23 fold enrichment (6-mer frequency, TF over GST control) | binding signal (GABPA): 1.08 fold enrichment (6-mer frequency, TF over GST control) | binding signal (ERG): 1.15 fold enrichment (6-mer frequency, TF over GST control) | binding signal (ELF1): 1.11 fold enrichment (6-mer frequency, TF over GST control) | binding signal (EHF): 1.12 fold enrichment (6-mer frequency, TF over GST control) | binding signal (SPI1): 1.19 fold enrichment (6-mer frequency, TF over GST control) | binding signal (SPIB): 1.1 fold enrichment (6-mer frequency, TF over GST control) | binding signal (ELK3): 1.23 fold enrichment (6-mer frequency, TF over GST control)

GCAACT
binding signal (FLI1): 1.22 fold enrichment (6-mer frequency, TF over GST control) | binding signal (ELK1): 1.19 fold enrichment (6-mer frequency, TF over GST control) | binding signal (GABPA): 1.19 fold enrichment (6-mer frequency, TF over GST control) | binding signal (ERG): 1.33 fold enrichment (6-mer frequency, TF over GST control) | binding signal (ELF1): 1.29 fold enrichment (6-mer frequency, TF over GST control) | binding signal (EHF): 1.2 fold enrichment (6-mer frequency, TF over GST control) | binding signal (SPI1): 1.23 fold enrichment (6-mer frequency, TF over GST control) | binding signal (SPIB): 1.22 fold enrichment (6-mer frequency, TF over GST control) | binding signal (ELK3): 1.14 fold enrichment (6-mer frequency, TF over GST control)

TCACAA
binding signal (FLI1): 1.18 fold enrichment (6-mer frequency, TF over GST control) | binding signal (ELK1): 1.14 fold enrichment (6-mer frequency, TF over GST control) | binding signal (GABPA): 1.21 fold enrichment (6-mer frequency, TF over GST control) | binding signal (ERG): 1.11 fold enrichment (6-mer frequency, TF over GST control) | binding signal (ELF1): 1.23 fold enrichment (6-mer frequency, TF over GST control) | binding signal (EHF): 1.11 fold enrichment (6-mer frequency, TF over GST control) | binding signal (SPI1): 1.06 fold enrichment (6-mer frequency, TF over GST control) | binding signal (SPIB): 1.13 fold enrichment (6-mer frequency, TF over GST control) | binding signal (ELK3): 1.17 fold enrichment (6-mer frequency, TF over GST control)

CCTGCA
binding signal (FLI1): 1.28 fold enrichment (6-mer frequency, TF over GST control) | binding signal (ELK1): 1.3 fold enrichment (6-mer frequency, TF over GST control) | binding signal (GABPA): 1.19 fold enrichment (6-mer frequency, TF over GST control) | binding signal (ERG): 1.23 fold enrichment (6-mer frequency, TF over GST control) | binding signal (ELF1): 1.36 fold enrichment (6-mer frequency, TF over GST control) | binding signal (EHF): 1.42 fold enrichment (6-mer frequency, TF over GST control) | binding signal (SPI1): 1.17 fold enrichment (6-mer frequency, TF over GST control) | binding signal (SPIB): 1.24 fold enrichment (6-mer frequency, TF over GST control) | binding signal (ELK3): 1.23 fold enrichment (6-mer frequency, TF over GST control)

CCTCTT
binding signal (FLI1): 1.5 fold enrichment (6-mer frequency, TF over GST control) | binding signal (ELK1): 1.45 fold enrichment (6-mer frequency, TF over GST control) | binding signal (GABPA): 1.6 fold enrichment (6-mer frequency, TF over GST control) | binding signal (ERG): 1.68 fold enrichment (6-mer frequency, TF over GST control) | binding signal (ELF1): 1.5 fold enrichment (6-mer frequency, TF over GST control) | binding signal (EHF): 1.71 fold enrichment (6-mer frequency, TF over GST control) | binding signal (SPI1): 2.57 fold enrichment (6-mer frequency, TF over GST control) | binding signal (SPIB): 1.67 fold enrichment (6-mer frequency, TF over GST control) | binding signal (ELK3): 1.66 fold enrichment (6-mer frequency, TF over GST control)
